Calls of active or inactive are those of the source. How the source made its calls: active means hit-call score of the fitted dose curve at least 0.9, where 1 is the maximum; inactive means score below 0.9.

Experiment [1] can be described thus: APR_HepG2_NuclearSize_24hr: Apredica 24-hour HepG2 Assay for Nuclear Size (AID 2282907). The settings on record: high-content imaging, actives raise or lower the signal. The procedure, abridged: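 Read-out: nuclear diameter from Hoechst 33342 (2 ug/mL) imaging of fixed HepG2 cells, 20x, six fields/well. Compounds ran at 0.39–200 uM for 24 hr, 0.5% DMSO final. Gain or loss was fitted bidirectionally relative to the DMSO baseline.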

Experiment [2] is described as follows: APR_HepG2_CellLoss_24hr: Apredica 24-hour HepG2 Assay for Cell Loss (AID 2282908).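 On AC50: fit in both directions so a hit may be cell loss or gain.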 The settings on record: high-content imaging. In a few lines: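 Read-out: Hoechst 33342-stained nuclei counted by automated fluorescence imaging after formaldehyde fixation and Triton permeabilization. Ten concentrations, 0.39 to 200 uM, duplicate wells, 0.5% DMSO final. Gain or loss of signal fitted relative to DMSO baseline.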

Experiment [3] is described as follows: APR_HepG2_MicrotubuleCSK_24hr: Apredica 24-hour HepG2 Assay for Microtubule CSK Stabilty (AID 2282909). The settings on record: HepG2 microtubule cytoskeleton imaging, actives raise or lower the signal. The procedure, abridged:
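Read-out: alpha-tubulin immunofluorescence intensity by automated high-content imaging of fixed HepG2 cells after 24 h compound treatment. Ten concentrations, 0.39 to 200 uM, in duplicate; DMSO 0.5% v/v. Taxol positive control; DMSO-normalized bidirectional curve fitting.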

The nature of experiment [4]: APR_HepG2_MitoticArrest_24hr: Apredica 24-hour HepG2 Assay for Mitotic Arrest (AID 2282910). The conditions noted are these: high-content imaging, actives raise or lower the signal. In a few lines:
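Treatment lasted 24 hr in the human HepG2 line at 0.39–200 uM, solvent held at 0.5% DMSO. Fixed cells were stained with Hoechst 33342 and anti-phospho-histone H3, imaged at 20x, and analysed by gain- or loss-of-signal fitting against DMSO.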

Experiment [5] in a line: APR_HepG2_MitoMembPot_24hr: Apredica 24-hour HepG2 Assay for Mitochondrial Membrane Potential (AID 2282911). The settings on record: imaging, actives raise or lower the signal. The procedure, abridged: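 Cells are dosed for 24 hr across 0.39 to 200 uM with solvent held at 0.5% DMSO. They are then stained with 250 nM MitoTracker Red CMXRos for 30 min, fixed in 3.7% formaldehyde and imaged.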

The nature of experiment [6]: APR_HepG2_p53Act_24hr: Apredica 24-hour HepG2 Assay for p53 Activation (AID 2282913).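 Further: p53 protein immunofluorescence averaged per cell in HepG2 with Hoechst nuclei.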 The settings on record: high-content imaging, actives raise or lower the signal. In a few lines:
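Human HepG2 liver cells; 24 hr cpd treatment, 0.39–200 uM, 0.5% DMSO final. Fixed in 3.7% formaldehyde, permeabilized with 0.5% Triton X-100, stained with anti-p53/Cy5 plus Hoechst 33342. Six images per well at 20x; gain or loss vs DMSO.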

Experiment [7] in a line: APR_HepG2_CellCycleArrest_72hr: Apredica 72-hour HepG2 Assay for Cell Cycle Arrest (AID 2282914). The conditions noted are these: high-content imaging, actives raise or lower the signal. The procedure, abridged:
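Read-out is Hoechst-stained nuclear DNA content measured by automated fluorescence imaging (20x, six images per well), fitted in both directions relative to DMSO. Human HepG2 liver cells received 0.39–200 uM compound for 72 hr at 0.5% v/v DMSO.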

Experiment [8] can be described thus: APR_HepG2_CellLoss_72hr: Apredica 72-hour HepG2 Assay for Cell Loss (AID 2282915). The settings on record: high-content imaging. The procedure, abridged:
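HepG2 cells were exposed for 72 hr to compounds at 0.39–200 uM (ten concentrations, duplicate) in 0.5% v/v final DMSO. Nuclei were stained with Hoechst 33342 after 3.7% formaldehyde fixation, imaged at 20x, and counted; fits bidirectional versus DMSO.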

Experiment [9] can be described thus: APR_HepG2_P-H2AX_72hr: Apredica 72-hour HepG2 Assay for H2AX Phosphorylation (AID 2282916).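 Further: phospho-histone H2A.x immunostain intensity per cell marking DNA damage.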 The conditions noted are these: imaging, actives raise or lower the signal. In a few lines:
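Readout: phospho-H2A.x immunofluorescence (FITC secondary) plus Hoechst nuclear stain, high-content imaging at 20x, six fields/well. HepG2, 72 hr compound exposure, 0.39–200 uM, final DMSO 0.5% v/v. Gain or loss fitted relative to DMSO baseline.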

Experiment [10] in a line: APR_HepG2_MitoMembPot_72hr: Apredica 72-hour HepG2 Assay for Mitochondrial Membrane Potential (AID 2282917). The settings on record: imaging, actives raise or lower the signal. In a few lines:
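HepG2 cells exposed 72 h to compounds at 0.39–200 uM (0.5% v/v DMSO, duplicates); MitoTracker Red CMXRos 250 nM loaded 30 min before 3.7% formaldehyde fixation, imaged by HCS fluorescence. Bidirectional fit versus DMSO.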

Experiment [11] can be described thus: APR_HepG2_MitoticArrest_72hr: Apredica 72-hour HepG2 Assay for Mitotic Arrest (AID 2282918). The settings on record: high-content imaging, actives raise or lower the signal. The procedure, abridged:
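Read-out is phospho-histone H3 immunofluorescence with Hoechst nuclear segmentation, imaged at 20x. Human HepG2 liver cells received ten concentrations (0.39–200 uM, final DMSO 0.5% v/v) for 72 hr before fixation. Gain or loss of signal was fitted relative to DMSO.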

The nature of experiment [12]: APR_HepG2_MicrotubuleCSK_72hr: Apredica 72-hour HepG2 Assay for Microtubule CSK Stabilty (AID 2282919). The conditions noted are these: HepG2 microtubule cytoskeleton, high-content imaging, actives raise or lower the signal. In a few lines:
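Ten-point dosing (0.39–200 uM, 0.5% DMSO) of HepG2 for 72 hr, with taxol as the cytoskeletal positive control. The cells were formaldehyde-fixed and then stained with alpha-tubulin/Cy5 and Hoechst. Imaging at 20x used a −2 um Z offset for tubulin.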

Experiment [13] is described as follows: APR_HepG2_P-H2AX_24hr: Apredica 24-hour HepG2 Assay for H2AX Phosphorylation (AID 2282920). The conditions noted are these: high-content imaging, actives raise or lower the signal. In a few lines:
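HepG2, 24 hr, cpd 0.39–200 uM (10 conc, duplicate), DMSO 0.5% v/v final. Fix 3.7% formaldehyde, Triton X-100 permeabilize, anti-phospho-H2A.x 1:200 + Hoechst 2 ug/mL. Imaged, bidirectional fit vs DMSO.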

Experiment [14] can be described thus: APR_HepG2_StressKinase_72hr: Apredica 72-hour HepG2 Assay for Stress Kinase (AID 2282921). The settings on record: HepG2 stress kinase (phospho-c-Jun) imaging, actives raise or lower the signal. The procedure, abridged:
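Phospho-c-Jun immunofluorescence measured by high-content imaging at 20x, six fields per well; bidirectional curve fitting against DMSO as baseline. Dosing: 0.39–200 uM, 72 h, 0.5% DMSO final.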

A short description of experiment [15]: APR_HepG2_StressKinase_24hr: Apredica 24-hour HepG2 Assay for Stress Kinase (AID 2282922). The conditions noted are these: HepG2 stress kinase (phospho-c-Jun) imaging, actives raise or lower the signal. The procedure, abridged: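 After 24 hr compound treatment (up to 200 uM, final DMSO 0.5% v/v), HepG2 cells are fixed and multiplex-labeled; phospho-c-Jun intensity is captured by high-content fluorescence imaging and analyzed relative to DMSO.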

Experiment [16] can be described thus: APR_HepG2_p53Act_72hr: Apredica 72-hour HepG2 Assay for p53 Activation (AID 2282923).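 Further: average cellular p53 protein immunofluorescence intensity in HepG2 cells.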 The settings on record: high-content imaging, actives raise or lower the signal. The procedure, abridged:
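Readout: p53 immunofluorescence quantified by automated high-content imaging at 20x, six fields per well, nuclei located via Hoechst. Dosing ran 72 hr over ten concentrations from 0.39 to 200 uM; bidirectional curve fitting against DMSO baseline.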

Experiment [17] can be described thus: APR_HepG2_MitoMass_72hr: Apredica 72-hour HepG2 Assay for Mitochondrial Mass (AID 2282924).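 Further: MitoTracker Red CMXRos stain intensity per cell imaged as mitochondrial mass.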 The conditions noted are these: high-content imaging, actives raise or lower the signal. In a few lines:
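Steps: treat HepG2 72 hr (0.39–200 uM, duplicate wells); load MitoTracker Red CMXRos, 250 nM, 30 min; fix with 3.7% formaldehyde, permeabilise with 0.5% Triton X-100; capture images, nuclei via Hoechst 33342; fit bidirectionally against DMSO.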

The nature of experiment [18]: APR_HepG2_NuclearSize_72hr: Apredica 72-hour HepG2 Assay for Nuclear Size (AID 2282925). The settings on record: high-content imaging, actives raise or lower the signal. In a few lines:
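Compounds (0.39–200 uM, final DMSO 0.5%) were applied to HepG2 for 72 hr. Cells were then formaldehyde-fixed, permeabilized and labelled with Hoechst 33342. Nuclear diameter was quantified from six images per well.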

Experiment [19] in a line: APR_HepG2_MitoMass_24hr: Apredica 24-hour HepG2 Assay for Mitochondrial Mass (AID 2282912). The settings on record: high-content imaging, actives raise or lower the signal. In a few lines:
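HepG2, 24 hr dosing, 10 concentrations 0.39–200 uM in duplicate, DMSO 0.5% final. MitoTracker Red CMXRos 250 nM, 30 min pre-fix; 3.7% formaldehyde fix. Imaging-based fluorescence intensity; gain/loss fit vs DMSO baseline.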

In the case of `CSc1nnc(C(C)(C)C)c(=O)n1N`, the compound was classed as inactive in experiment [1], in experiment [2], in [3], in experiment [4], in [5] and in [6]. Also, the result in experiment [7], in [8], in experiment [9], in experiment [10], in experiment [11] and in experiment [12] was inactive. In addition, the outcome in experiment [13], in [14], in [15], in experiment [16], in experiment [17] and in [18] was inactive.
For `COc1cc(OC)nc(Sc2cccc(Cl)c2C(=O)O)n1`, the call in experiment [1], in [2], in experiment [3], in [4], in experiment [5] and in experiment [19] was inactive. The compound was classed as inactive in [6], in experiment [7], in [8], in experiment [9], in experiment [10] and in experiment [11]. Moreover, the compound was classed as inactive in experiment [12], in experiment [13], in [14], in [16], in experiment [17] and in [18].
Turning to `CCOP(=O)(OCC)Oc1cc(C)nc(C(C)C)n1`, the outcome in [1], in [2], in experiment [3], in experiment [4], in experiment [5] and in experiment [6] was inactive. Further, the compound was classed as inactive in experiment [7], in [8], in experiment [9], in experiment [10], in experiment [11] and in experiment [12]. In addition, the result in experiment [13], in [14], in [16], in experiment [17] and in experiment [18] was inactive.
Regarding `C#CCC1=C(C)C(OC(=O)C2C(C=C(C)C)C2(C)C)CC1=O` (stereo not given), the compound was classed as inactive in [1], in [3], in experiment [4], in experiment [5], in [6] and in experiment [8]. In addition, the compound was called inactive in experiment [9], in experiment [10], in experiment [11], in experiment [12], in experiment [13] and in [14]. Also, the call in [15], in experiment [16], in [17] and in experiment [18] was inactive. Moreover, the AC50 (in general, the concentration at which the activity in the assay is half-maximal) in [2] was 89.4 µM (active); in experiment [7], 104 µM (active).
On to `CC1=NNC(=O)N(/N=C/c2cccnc2)C1`, for which the call in experiment [1], in experiment [2], in experiment [3], in experiment [4], in experiment [5] and in experiment [6] was inactive. Moreover, the result in experiment [7], in [8], in [9], in experiment [10], in experiment [11] and in experiment [12] was inactive. Besides, the outcome in [13], in experiment [14], in [15], in [16], in experiment [17] and in experiment [18] was inactive.
On to `CCOP(=S)(OCC)Oc1cc(C)nc(C(C)C)n1`, for which the result in experiment [1], in experiment [2], in experiment [3], in experiment [4], in experiment [5] and in experiment [6] was inactive. Moreover, the compound was classed as inactive in experiment [7], in experiment [8], in [9], in [10], in experiment [11] and in [12]. In addition, the compound was classed as inactive in experiment [13], in [14], in experiment [15], in experiment [16], in experiment [17] and in [18].
For `O=c1ccc(=O)[nH][nH]1`, the compound was classed as inactive in [1], in [2], in [3], in experiment [4], in [5] and in experiment [6]. The result in experiment [7], in experiment [8], in [9], in [10], in [11] and in experiment [12] was inactive. Also, the compound was called inactive in [13], in experiment [14], in experiment [15], in [16], in experiment [17] and in [18].

The values are drawn from PubChem BioAssay (EPA / NIEHS).
